Assay results reported in the supplement of paper PMC6555819.

These sequences were tested on VDR:RXRa (NR concentration 270 nM, RXRa partner concentration 90 nM) (assay: PBM binding z-score (relative to random genomic background probes); higher = stronger binding; sequences stand for … in GC…GCGATTGACAGCGTAGAATGAAGG).
Procedure: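 Protein-binding microarray (Agilent 4x180K custom design, double-stranded 60-nt probes: 5' GC cap, 34-nt variable region, 24-nt constant primer region; full probe sequence given). Purified or IVT nuclear receptor:RXRα heterodimers (3:1 NR:RXRα, mostly 270:90 nM) or homodimers were incubated for 1 h in PBS with 2% milk and no ligand, then detected with Alexa488 antibodies. Fluorescence from o1-orientation probes (~5 replicates averaged) was converted to z-scores against 500 random hg19 background probes. Variable regions are seed direct-repeat (DR0–DR5) sites, all their single-nucleotide variants and half-site ablations.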

Row | Sequence | PBM binding z-score
1 | TCTCGGAGGACACGAAAGGTCAGAGATCGACATC | 3.42
2 | TGAATGAGGTTAAAGATCCGGGAACGTGGCGTCG | 1.03
3 | ATCTCTAGGTAAAAGTTCAGTGAGTCCCGAGGAT | 2.09
4 | CTCGAAAGGTCGTGCTCAGGTGAGTAGACCAAAC | 3.08
5 | TCATATAGATAAAAGGTGAAAGTCGGTGTGGTAA | 1.35
6 | TCTATTAGTTGAACGGCAACCGACGAGTCCGTTT | 0.759
7 | GCTGTTAGGTCAGGTTGGTCAGCTAACGGGTACG | 0.95
8 | CGTCCAAGGTCAATGCTAGGTCGGTGAAAGCATT | 4.11
9 | ATCTCTAGGTAAAAGTTCAGTGTATCCCGAGGAT | 1.56
10 | CAAACTAGGCCACGAAAGGTCAAAGTCGAATGAC | 4.9
11 | CGTCCAAGGTCAATGCTGGGTCAGTGAAAGCATT | 4.79
12 | CGTCAAAGTTCAAGGTAACGGAACAGAAAGCAGC | 3.63
13 | TCTTGTAGATCAACAGGAGGTAAAGAAAGATCGA | 0.194
14 | GCTGCTAGGTCAGATTGGTCAGCTAACGGGTACG | 0.624
15 | ATTCCAAGGTGATCGTGAGGTCGTTGATACTAAC | 3.31
16 | CAAACTAGTTCACCGGAAGGTCAAAGTCCGCATG | 5.4
17 | TCTATTAGATGAAGGGCAACCGACGAGTCCGTTT | 1.02
18 | CCAGACAGGTGAGAAGGTAACTCACCCTCGATTA | 0.0837
19 | GCTAGTTGGTCAGTAAAAGGTCCCACACCGGTCG | -0.352
20 | CGAACTAGGTCAGAACAGGACCGTGAAGGATGAT | -0.102

Row | Sequence | PBM binding z-score
21 | TCGAGTAGGTTATCAATGGGGCATTCAGCTTTCT | 0.361
22 | TCATAGAGGTAAAAGGTGAAAGTCGGTGTGGTAA | 1.48
23 | ACTAGCAGGCCAAGTTTCGGTCACTCAAACAAAG | -0.204
24 | ATATGTAGGTTAGCTAGGGTCATTCAGACTAGGC | 5.2
25 | AAATGTAGGTTATCGGGTCATTCAGTTTGCGCAT | 5.22
26 | ATCTCTAGGTAACAAGTTCAGTGTAAGAGAGGAC | 2.3
27 | TCTTGTAGATGAAAGGTTAAGAAAGCCGAAGCCT | 1.06
28 | CCTGCTAGGTCAAGGTCAGCTAATCTACAGTATG | 3.4
29 | GATACAAGGTCAAGGCCAGAGTACGCGTATTGAT | 4.39
30 | CGAACTAGGTCATCCAGGACAATGAATACATTGA | 4.99
31 | GCGACTGGGGCGAAGCAGGTTACCATAAGGTTGG | -0.549
32 | TCTTATAGATCAAAGGTTAAGAAAGCCGAAGCCT | 2.27
33 | ACTAGTTGGTCAGCTGAGGTCACATACAATTCGG | 4.21
34 | GATACAGGGTCAAGGCCACAGTACGCGTATTGAT | 4.2
35 | CGTCCAAGGTCAATGCTAGGACAGTGAAAGCATT | 3.83
36 | CGAACGAGGGCATGAGTTGACAGCAAATGCCGAT | 1.2
37 | AGTGAAAGTTCATCTAGGTAACGTAAGATATGCT | 4.97
38 | AGAACGAGCGCACGCTGAGTTGATAGCAGAGTAG | -0.801
39 | CCGACTGGGGCAGAAAGGTTGCCATACCATCCGG | -0.0793
40 | CCGACTGGGGCATAAGGATACCATAAGCCAGCCC | -0.657
